35 molecules from PubChem BioAssay (Tox21) can be followed below.

Inconclusive results are not listed. Where a call stands in place of a potency, no number is given. Activity calls are given as the source filed them. Unless noted, the call rests on the fitted dose curve.

The first test can be described thus: cAMP Responsive Elements (CRE) small molecule agonists, cell-based qHTS assay (AID 1963590). To be noted: CRE-bla HEK293T, beta-lactamase FRET ratio, 3 h; series mostly up to 92.4 µM. Put shortly: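 Agonist mode qHTS in CRE-bla HEK 293T cells: compounds dosed from DMSO for 3 h at 37 C/5% CO2, followed by LiveBLAzer B/G FRET substrate for 2 h at room temperature.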
Take `FC(F)(F)C(Cl)(Cl)Cl`: the Potency entry is “inactive”.
Regarding `CCc1ccc(C=O)cc1`, the Potency entry is “inactive”.
The same measure, in the same setting: with `COC(=O)Cc1cccc2ccccc12` the entry was “inactive”; with `CCCc1c2oc(C(=O)O)cc(=O)c2cc2c(=O)cc(C(=O)O)n(CC)c12`, “inactive”.
Still for that read-out and setting: with `O=C(O)Cc1ccc(CCNS(=O)(=O)c2ccc(Cl)cc2)cc1` the entry was “inactive”; with `Cc1cc(C)c(C(=O)O)c(C)c1`, “inactive”.

The nature of the next test: cAMP Responsive Elements (CRE) small molecule antagonists, cell-based qHTS assay (AID 1963591; active means well fitted inhibition curve with a large enough effect in the signal ratio in the repeat runs, not every such curve was filed as active; the % refers to the signal ratio). Particulars: CRE-bla HEK293T, beta-lactamase FRET ratio; series mostly up to 92.4 µM. Put shortly:
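Antagonist mode: test compounds are co-incubated with the adenylyl cyclase activator NKH477 (0.25 uM final) on CRE-bla HEK293T cells for 3 h at 37 °C, followed by LiveBLAzer substrate loading.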
With `COC(=O)c1c(Cl)c(Cl)c(C(=O)OC)c(Cl)c1Cl`, the Potency entry is “inactive”.
Still for that read-out and setting: the entry for `c1ccc2cc3c4ccccc4c4ccccc4c3cc2c1` is “inactive”; for `Cn1cc(S(C)=O)c(=O)c2ccc(F)cc21` (centres undefined) it is “inactive”.
On the same count and under the same terms, the entry for `O=Cc1ccc(C(=O)O)cc1` is “inactive”; for `CCC(=O)OCc1ccccc1` it is “inactive”; for `BrC1CCC(Br)C(Br)CCC(Br)C(Br)CCC1Br` (centres undefined) it is “inactive”.
Consider `O=[N+]([O-])c1ccc2c(c1)Cc1ccccc1-2`, for which the Potency entry was “inactive”.
On the same count and under the same terms, the entry for `CCC1COC(=O)O1` (centres undefined) is “inactive”; for `C=C(C)C(=O)OCCCCCCOC(=O)C(=C)C` it is “inactive”; for `O=[N+]([O-])c1ccccc1Nc1ccccc1` it is “inactive”.
The same measure, in the same setting: the entry for `CCN1CCCC(OC(=O)C(c2ccccc2)c2ccccc2)C1` (centres undefined) is “inactive”.
The same measure, in the same setting: with `O=C1CCCCCCCCCCCCCCCO1` the entry was “inactive”; with `O=C(O[C@@H](C(=O)O)[C@@H](OC(=O)c1ccccc1)C(=O)O)c1ccccc1`, “inactive”.
`CN(C)CCCNCCCN(C)C`: the Potency result is “inactive”.
The same measure, in the same setting: with `CCC(=O)OC(C)c1ccccc1` (centres undefined) the entry was “inactive”; with `CC(C)CC(C)(N)C#N` (centres undefined), “inactive”; with `Cc1cc(C)cc(O)c1`, “inactive”.
Still for that read-out and setting: the entry for `C=C(C)[C@@H]1CCC2=CC(=O)C[C@@H](C)[C@]2(C)C1` is “inactive”.
Regarding `O=c1[nH]c(=O)c2ccccc2o1`, the Potency result was “inactive”.
Same read-out and setting: with `COCCOCCOCCOCCO` the entry was “inactive”; with `CCCCCCCCCCCCCCC(=O)NC(CO)CCCCCCCCCCCCCC` (centres undefined), “inactive”; with `C[C@@H]1CCC[C@H](C)N1CCCC(O)(c1ccccc1)c1ccccn1` (some centres undefined), “inactive”.
The same measure, in the same setting: the entry for `CCCCCCCCCC(C)=O` is “inactive”.
As for `CN(C)c1ccc(C(=N)c2ccc(N(C)C)cc2)cc1`, the Potency entry is “inactive”.
On the same count and under the same terms, the entry for `CCCCCCCCCC/C=C/C#N` is “inactive”; for `CNC(=O)Nc1ccc(Cl)c(Cl)c1` it is “inactive”.
The same measure, in the same setting: the entry for `[Cl][Eu]([Cl])[Cl]` is “inactive”; for `c1cnc2cc3c(cc2n1)C1CNCC3C1` it is “inactive”.
For `Nc1c(NC/C=C\COc2cc(CN3CCCCC3)ccn2)c(=O)c1=O`, the activity change, negative = inhibition was -4.15% [at 18.9 µM] (inactive).
Turning to `CCc1ccc(C=O)cc1`, the Potency result is “inactive”.
As for `CCCc1c2oc(C(=O)O)cc(=O)c2cc2c(=O)cc(C(=O)O)n(CC)c12`, the Potency entry is “inactive”.
Same read-out and setting: with `O=C(O)Cc1ccc(CCNS(=O)(=O)c2ccc(Cl)cc2)cc1` the entry was “inactive”; with `Cc1cc(C)c(C(=O)O)c(C)c1`, “inactive”.
